Screening data from PubChem.
Shown are actives, neighbours in structure and some others; about 4.6% of the full set was active somewhere.
CF NFkB block: inhibitors of cystic fibrosis induced NF-kB; KKLEB NF-kB-GFP reporter, PAF-induced, GFP fluorescence overnight; inhibition, % at 5 µM; hit rate 0.86% among 360,000;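 active = at least 50% inhibition at 5 µM, scaled per plate between neutral and stimulator controls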;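 also: PAF is a Pseudomonas aeruginosa culture filtrate used as stimulus; plate controls were PAF-stimulated DMSO wells for no effect and unstimulated DMSO wells for full effect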
HIF-2a inh: HIF-2a inhibition; 786-0 RCC cells HIF-2a reporter, luciferase luminescence, overnight; inhibition, % at 18.8 µM; AID 624352; hit rate 0.72% among 360,000;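 active = inhibition of the luminescence signal of 40% or more relative to plate controls, in a single-dose primary screen at 18.75 µM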
ABHD5-PLIN5 inh: blocks binding of human ABHD5 to perilipin-5. hit rate 0.78% among 360,000. inhibition, % at 4 µM. AID 602281. Q00G26+Q8WTS1. Split G. princeps luciferase complementation, luminescence, 4 h;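 active = inhibition above the mean inhibition across every tested compound plus 3 SD, cut at about 22% in these data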;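 also: 0% = DMSO only wells and the 100% control is not disclosed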
Target sequence (Q00G26 whole entry, looked up): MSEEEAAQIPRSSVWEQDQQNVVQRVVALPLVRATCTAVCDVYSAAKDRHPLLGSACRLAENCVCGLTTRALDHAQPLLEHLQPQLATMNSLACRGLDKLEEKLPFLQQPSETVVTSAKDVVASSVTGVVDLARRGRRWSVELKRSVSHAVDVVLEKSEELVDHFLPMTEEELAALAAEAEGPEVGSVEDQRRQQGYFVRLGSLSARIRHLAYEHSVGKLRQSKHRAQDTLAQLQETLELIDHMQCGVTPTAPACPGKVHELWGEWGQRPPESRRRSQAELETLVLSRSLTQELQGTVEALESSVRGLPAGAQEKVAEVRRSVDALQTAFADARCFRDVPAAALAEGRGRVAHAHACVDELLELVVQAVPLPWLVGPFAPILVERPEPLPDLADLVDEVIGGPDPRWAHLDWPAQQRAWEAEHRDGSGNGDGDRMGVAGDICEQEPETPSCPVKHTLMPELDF
Target sequence (Q8WTS1 whole entry, looked up): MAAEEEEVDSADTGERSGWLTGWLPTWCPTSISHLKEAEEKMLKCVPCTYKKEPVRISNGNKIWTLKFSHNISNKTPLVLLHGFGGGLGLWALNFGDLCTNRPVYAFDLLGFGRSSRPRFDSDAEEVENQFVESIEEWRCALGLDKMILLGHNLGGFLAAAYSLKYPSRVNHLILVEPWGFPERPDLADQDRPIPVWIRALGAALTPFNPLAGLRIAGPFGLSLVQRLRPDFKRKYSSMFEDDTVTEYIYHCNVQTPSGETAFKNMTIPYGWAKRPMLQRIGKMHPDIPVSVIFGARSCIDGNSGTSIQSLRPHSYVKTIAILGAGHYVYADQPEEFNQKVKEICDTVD
KKLEB cytotox: counter-screen for CF NF-kB inhibitors: cytotoxicity. KKLEB CF airway cells viability, ATPlite luminescence, overnight; active compounds read low; cells stimulated with P. aeruginosa culture filtrate. activity change (cytotoxicity), % at 5 µM. hit rate 0.36% among 360,000;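 active = corrected activity change at or below -50% at 5 µM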
Mdm2-MdmX inh: inhibitors of human Mdm2/MdmX interaction; O15151+Q00987; SaOS-2 split-luciferase Mdm2/MdmX complementation, luminescence; inhibition, % at 8 µM; hit rate 3% among 330,000; AID 485346;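 active = inhibition of at least 50% at 8 µM in the primary screen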
Peg3 prom inh: reduces Peg3 promoter-driven luciferase expression in HeLa. inhibition, % at 20 µM. HeLa PEG-Prom luciferase reporter, luminescence, overnight. hit rate 1.7% among 360,000;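 active = inhibition of at least 50% at 20 µM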
The depositor's hits bear a star; · = no result shown.

SMILES	CF NFkB block	HIF-2a inh	ABHD5-PLIN5 inh	KKLEB cytotox	Mdm2-MdmX inh	Peg3 prom inh
O=C(COc1ccc([N+](=O)[O-])cc1)Nc1ccc(C(=O)NCc2cccnc2)cc1	-1	19	4	6	5	75*
N#Cc1ccccc1NC(=O)COC(=O)/C=C/c1cn(-c2ccccc2)nc1-c1ccc(Cl)cc1	5	15	-3	-33	·	27
CN1CCN(CCCNC(=O)c2ccc(/C=C3\Sc4ccccc4N(Cc4ccc(F)cc4)C3=O)cc2)CC1	-4	-4	13	-14	·	104*
Cc1c(CCOC(=O)C23CC4CC(CC(C4)C2)C3)sc[n+]1CC#N	76*	1	-11	-63*	12	51*
CCc1cc[n+](C2=C([O-])c3ccccc3C(=O)/C2=N\S(=O)(=O)c2cccs2)cc1	74*	-32	-27	-25	29	-20
Cc1cc(-c2n[nH]c(=S)n2/N=C/c2ccccc2[N+](=O)[O-])n[nH]1	0	9	1	6	27	51*
O=C1c2cccc3cccc(c23)C(=O)N1c1nccs1	-49	-8	8	12	-5	-19
N#Cc1c(NC(=O)/C=C/c2ccco2)sc2c1CCCC2	62*	-302	-2	-52*	·	-326
COc1ccc2cc(C)c3nnc(SCC(=O)Nc4nc(-c5ccccc5)cs4)n3c2c1	32	5	3	-52*	20	15
COC(=O)CCn1c(C)cc(C(=O)COc2ccccc2C(N)=O)c1C	1	13	-1	4	-2	3
CC(=O)Nc1cccc(C(=O)/C=C/c2ccco2)c1	12	-1	29*	-17	22	-31
Cc1cc([N+](=O)[O-])ccc1NC(=O)CSc1nncn1-c1ccccn1	6	6	-2	-13	16	10
CC(=O)c1c(C)n(-c2ccccc2Br)c2ccc(O)cc12	41	37	-2	1	47	38
Cc1nc2sc(-c3ccccc3)cc2c(=O)n1N	-38	13	11	-11	10	58*
Cc1ccc(/C=C2\C(=O)NC(=O)N2C)o1	8	-4	16	4	6	-1
COc1ccc(C(=O)Nc2ccc3[nH]c(-c4cccc(OC)c4)cc(=O)c3c2)cc1	50*	16	10	-31	48	28
COc1ccc(C(=O)/C=C/c2cccc(OCc3ccccc3)c2)cc1CSCC(=O)O	-9	20	5	-18	37	75*
CC(C)(C)N1C(=O)c2ccc(C(=O)Nc3ccc(-c4nc5ccccc5[nH]4)cc3)cc2C1=O	-2	-8	4	2	9	82*
OCC1(Cc2cccc(C(F)(F)F)c2)CCN(Cc2cc(F)cc(F)c2)CC1	6	22	1	-2	18	21
COc1ccc(CC(=O)Nc2cccc(-c3nnc(-c4ccccc4)o3)c2)cc1OC	-18	-297	3	0	·	100*
O=[N+]([O-])c1ccc2c(c1)-c1ccccc1C2O (stereo not drawn)	-9	-54	9	5	·	-55
CC1(C)Cc2c(c(N3CCOCC3)nc3sc(C(=O)Nc4ccc(Cl)cc4)c(N)c23)CO1	4	-41	-8	-20	5	34
Nc1c(N(CCC2=CCCCC2)C(=O)COc2ccc([N+](=O)[O-])cc2)c(=O)[nH]c(=O)n1Cc1ccccc1	6	0	2	-27	·	84*
CCn1cc(C(=O)NCc2ccc3c(c2)OCO3)c(=O)c2cc(F)c(N3CCN(C(=O)c4ccco4)CC3)cc21	-20	23	11	7	38	51*
COc1ccc(Cn2c(C)nc3c(c2=O)c2nc4ccccc4nc2n3Cc2ccco2)cc1	14	6	33*	-14	·	34
SMILES	CF NFkB block	HIF-2a inh	ABHD5-PLIN5 inh	KKLEB cytotox	Mdm2-MdmX inh	Peg3 prom inh
CCCC(=O)N(Cc1cc(=O)[nH]c2ccccc12)c1ccccc1C	-2	14	0	6	18	3
O=C1C(Cl)=C(NCCCN2CCOCC2)C(=O)c2ccccc21	38	49*	-4	-2	·	-49
Cn1nc([N+](=O)[O-])nc1S(C)(=O)=O	70*	-4	7	6	-6	49
Oc1ccccc1-n1c(-c2ccccc2)ccc1-c1ccccc1	38	-70	-15	-37	47	57*
C=CC[C@]12CCc3ccccc3C1N(c1ccc(C(=O)OCC)cc1)C2=O (stereo partly drawn)	35	10	-18	-8	4	1
CC(=O)N1CCN(c2ccc(S(=O)(=O)N3CCCCC3)cc2[N+](=O)[O-])CC1	9	7	5	-18	18	5
COc1ccc(N(C)S(=O)(=O)c2cccc(C(=O)NC3CCCC3)c2)cc1	-20	16	-2	8	5	15
Cc1ccc(C(=O)Nn2c(C)nc3ccccc3c2=O)cc1C	10	-5	9	1	-20	14
c1ccc2c(c1)CCN(c1ncnc3nc[nH]c13)C2	17	0	-4	-4	39	10
O=C(CCC(=O)OCC(F)(F)C(F)F)Nc1ccc(Cl)cc1	6	3	1	-1	-2	63*
CCN(C(=O)c1ccncc1)c1c(N)n(Cc2ccccc2)c(=O)[nH]c1=O	-9	9	5	7	36	16
O=c1ccn([C@@H]2O[C@H](CNCc3cccc4c3sc3ccccc34)[C@@H](O)[C@H]2O)c(=O)[nH]1	-19	10	3	11	·	10
CC(=O)OCC(=O)C1(O)CCC2C3CCC4=CC(=O)CCC4(C)C3(F)C(O)CC21C (stereo not drawn)	75*	23	0	36	·	5
CC1CC(=O)C(C(C2=C(O)CC(C)CC2=O)c2ccccc2)=C(O)C1 (stereo not drawn)	9	8	23*	5	·	10
O=C(CSc1nc2[nH]ncc2c(=O)n1-c1ccccc1)c1ccc2c(c1)OCCO2	-11	7	6	0	28	57*
O=C(C(=Cc1ccc(F)cc1)c1ccccc1)c1ccc(O)cc1	-19	-18	-4	-1	·	18
CC(C)(C)S(=O)N1Cc2cc(CO)ccc2[C@H]1CCO (stereo partly drawn)	15	0	4	7	·	6
